hgDAF-12 ag: hgDAF-12 agonism, primary luciferase screen | activation, % at 6.8 µM | HEK293 GAL4-hgDAF12 UAS-luciferase reporter, agonist luminescence; normalized to butyrate control | AID 687014 | 370,000 compounds, 1.8% hits;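 active means activation above a cutoff set at the mean of all screened compounds plus 3 SD, cut at about 10% in these data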;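 further: 0% = DMSO wells and 100% = sodium butyrate wells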
FXN GAA850 act: frataxin GAA850 promoter activation. 360,000 compounds, 0.56% hits. HEK293 lucGAA850 FXN promoter luciferase reporter, 24 h; percent of 10 µM SAHA response. activation, % at 6 µM;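 active means activation above the average of all compounds screened plus 3 SD, cutoff fixed separately per campaign, cut at about 7.5% in these data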;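 further: 0% = DMSO wells and 100% = 10 µM SAHA wells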
ssDAF12 agonist: S. stercoralis DAF-12 activation, primary screen | AID 652126 | 370,000 compounds, 1% hits | HEK293 ssDAF-12/GRIP1 lit1-tk-luc reporter, luminescence; % of 3 µM dafachronic acid response | activation, % at 6.8 µM;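 active means activation above the mean over all tested compounds plus 3 SD, cut at about 0.9% in these data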;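 further: 0% = DMSO-only wells and 100% = 3 µM delta7-dafachronic acid wells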
hcDAF-12 act: activators of H. contortus DAF-12 nuclear receptor; HEK293 hcDAF-12 lit1-tk-luc reporter, luminescence; 0% DMSO, 100% Δ7-dafachronic acid; activation, % at 6.8 µM; 370,000 compounds, 1.4% hits; AID 652067;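 active means activation above the mean of all tested compounds plus 3 SD, cut at about 5.5% in these data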;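 further: 100% = response to 3 µM Δ7-dafachronic acid high control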
DAX1 inh-1: NR0B1 (DAX1) inhibition. HEK293 Gal4-DAX1 luciferase reporter, luminescence. inhibition, % at 6.75 µM. 340,000 compounds, 0.99% hits;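 active means inhibition above the mean over all tested compounds plus 3 SD, cut at about 4.2% in these data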;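 further: 0% = DAX1-transfected cells with DMSO and 100% = empty-vector control cells with DMSO; inhibition shows as a rise in luminescence from relieved DAX1 repression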
Target sequence (P51843 207-470 limits assumed): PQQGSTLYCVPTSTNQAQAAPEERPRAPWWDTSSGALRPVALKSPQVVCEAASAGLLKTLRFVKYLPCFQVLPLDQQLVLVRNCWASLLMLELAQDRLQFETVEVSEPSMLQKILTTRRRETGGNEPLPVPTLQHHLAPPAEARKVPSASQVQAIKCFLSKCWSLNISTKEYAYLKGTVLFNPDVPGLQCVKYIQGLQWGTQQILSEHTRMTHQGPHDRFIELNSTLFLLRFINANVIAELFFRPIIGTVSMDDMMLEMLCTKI
DAX1 inh-2: inhibitors of DAX1 repression of SF-1 activated StAR promoter; HEK293T StAR-luciferase reporter, SF-1/DAX-1 repression relief; inhibition, % at 6.8 µM; 370,000 compounds, 1.1% hits; AID 652010;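 active means inhibition above the mean over all tested compounds plus 3 SD, cut at about 3.6% in these data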;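 further: 0% = DAX-1 cells with DMSO and 100% = cells lacking DAX-1 with DMSO; higher inhibition means more luminescence from relief of DAX-1 repression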
An asterisk follows results filed as active; / = not tested or not shown. Rows were chosen to be rich in hits. Some 4.5% of all compounds tested hit in one or more screens of this group.

SMILES	hgDAF-12 ag	FXN GAA850 act	ssDAF12 agonist	hcDAF-12 act	DAX1 inh-1	DAX1 inh-2
N#CCC[C@H]1CC[C@]2(CCCN(C(=O)C3CCCC3)C2)O1	-1	/	-1	-4	/	0
NC(=O)COc1ccccc1	1	2	1.2*	1	1	0
C/C(=N\NC(=O)c1ccc(C)cc1)c1c(C)[nH]n(-c2ccccc2)c1=O	5	2	0	1	1	0
Cc1cccc(NC(=O)CCc2c(C)nn(-c3ccc(N4CCOCC4)nn3)c2C)c1	3	-1	-1	1	-1	0
COc1cccc(-c2ccc(CC[C@H]3O[C@H]4CC[C@@H](CO)O[C@H]4C[C@H]3NS(C)(=O)=O)cc2)c1	2	/	-1	-1	/	0
Cc1ccccc1Cn1cc(COC(=O)NCCc2ccccc2)nn1	1	/	-2	-2	/	0
CCSc1ccc([C@@H]2[C@H]3C(=O)N(C)C(=O)[C@H]3[C@]3(C(=O)OC)CCCCN23)cc1OC	-4	1	-2	-2	0	0
CC(C)(C)C(=O)Cn1ncc(N2CCCC2)c(Br)c1=O	5	1	0	3	2	2
CC(=O)N1CCc2cc(S(=O)(=O)NC(CC(C)C)C(=O)N3CCCC3)ccc21 (stereo unspecified)	-1	2	-1	-1	1	-1
Cc1cccc(NC(=O)[C@@H]2CCCN2C2=NS(=O)(=O)c3ccccc32)c1C	4	0	-1	0	4.4*	-1
COC(=O)c1ccccc1NC(=O)c1cc2ccccc2o1	4	1	0	3	1	0
Oc1cc(-c2ccc(N3CCCCC3)nc2)cc2cccnc12	/	1	/	/	5.6*	/
O=C(O)c1cccc(COc2ccc(CO)cc2Cl)c1	1	-5	0	2	-6	3.6*
O=S(=O)(NCc1csc(-c2cccnc2)n1)c1cccs1	3	3	0.9*	0	0	1
COC(=O)c1cc(S(=O)(=O)N2CCN(c3ccccc3Cl)CC2)cn1C	0	/	-1	-2	/	-2
CC(C)Nc1nc(-c2ccccn2)nc(-c2ccccc2)c1C#N	0	1	-1	-2	4.8*	0
COc1ccc(CNCC#Cc2ccc(C)cc2)c(OC)c1	-3	/	-1	-2	/	-1
COc1cc2c(cc1NC(=O)C(C)N1CCN(S(=O)(=O)c3ccccc3[N+](=O)[O-])CC1)oc1ccccc12 (stereo unspecified)	4	0	1	6.0*	1	1
CCOC(=O)[C@@]12CN(C(=O)OC(C)(C)C)CC=C1N(Cc1ccc(OC)cc1)C(=O)[C@H]2CC(=O)NCCCN1CCCC1=O	-1	/	-2	-2	/	-1
O=C(O)c1ccc(/C=N/Nc2ncc(Cl)cc2Cl)cc1	3	1	-1	4	6.5*	0
COc1ccc(OCc2cccc(C(=O)O)c2)cc1	5	-1	0	5.8*	-6	1
Cc1nc(N)sc1-c1csc(Nc2cccc(O)c2)n1	1	1	0	1	0	0
Cc1[nH]nc(Nc2ccccc2)c1[N+](=O)[O-]	4	1	-1	-1	1	0
Fc1ccc(C2CC(c3ccco3)=Nc3ccccc3S2)cc1 (stereo unspecified)	1	2	0	2	7.0*	-1
O=c1c2c(-c3ccccc3)csc2nc2n1CCC2	-2	-3	-1	-1	1	1
SMILES	hgDAF-12 ag	FXN GAA850 act	ssDAF12 agonist	hcDAF-12 act	DAX1 inh-1	DAX1 inh-2
COc1ccc(Nc2nc(-c3cccs3)cs2)c(OC)c1	10	6	1.1*	5	4.9*	3
COc1cccc(NC(=O)CN(C)C(=O)C2=COCCO2)c1	1	3	-1	4	1	3
O=C1CCC(C(=O)Nc2cc(C(F)(F)F)ccc2-n2cncn2)=NN1	1	2	-1	3	1	-1
Cc1ccc(Cl)cc1N1CCN(C(=O)Cc2c(C(=O)O)[nH]c3ccccc23)CC1	-2	2	1.2*	5	1	0
O=C(Nc1ccc2c(c1)OCCO2)c1ccc(Cl)c([N+](=O)[O-])c1	13*	3	-1	3	3	1
O=C1NC(Cc2ccccc2)c2nc3ccccc3c(=O)n2-c2cc3ccccc3cc21 (stereo unspecified)	-3	-8	-1	-2	0	-8
Cn1c2c(c(=O)n(C)c1=O)NC1(N2)C(=O)Nc2ccccc21 (stereo unspecified)	4	2	0.9*	5	0	0
CN(C)/C=N/c1nc(-c2ccc3c(c2)OCO3)cs1	11*	5	-1	2	1	3
COc1cc(C2NC(=S)NC(C)=C2C(=O)Nc2ccc(C)cc2)ccc1O (stereo unspecified)	11*	4	0	3	2	2
COc1ccc(C2C=C(c3ccc(C)cc3)Nc3ncnn32)cc1 (stereo unspecified)	11*	1	0	2	-1	1
CCN(C(=O)COC(=O)CNC(=O)C1CCCCC1)c1ccccc1	1	0	1.0*	-1	-1	1
CC(O)CNc1nc2sc3c(c2c(=O)n1Cc1ccco1)CCCCC3 (stereo unspecified)	2	7	0	1	1	0
Cc1cc(NC(=O)C(C)C)n(-c2nc3ccccc3s2)n1	3	5	0.9*	6	0	1
COc1cc(SC)ccc1C(=O)OCC(=O)NCC(C)C	1	-1	-1	0	4.3*	1
NC(=O)c1cc(Cc2ccccc2)sc1NC(=O)c1ccco1	13*	5	0	3	2	2
O=C(O)Cn1cc(C(=S)N2CCCCC2)c2ccccc21	0	1	-2	3	6.2*	1
CC(=O)NNc1nc2ccccc2s1	0	-1	0	3	3	0
c1ccc(-c2ccc(-c3ccncn3)cc2)cc1	12*	2	0	0	3	2
COC(=O)C1CN(CC(C)C)CCS(=O)(=O)N1Cc1ccc(C(F)(F)F)cc1 (stereo unspecified)	-6	/	-1	-2	/	-1
COc1cccc(NC(=O)c2c(C)nn(-c3ccccc3)c2Cl)c1	3	1	-1	0	0	0
CCN(CC)C(=O)c1cccc(-c2csc(C(C)(O)c3cccc(F)c3)n2)c1 (stereo unspecified)	-6	-3	-2	-2	/	-4
CCOC(=O)[C@@]12CCCC3=C1N(CCC3)C(=O)[C@H]2CC(=O)NCCc1ccccc1OC	-3	/	-1	-2	/	0

Screens as filed in PubChem BioAssay.
